# Bioassay records (PubChem BioAssay)
# The list is not random: actives were taken first. Their share in the collection is about 3.4%.
# Giardia FBPA inh-1 = inhibitors of Giardia lamblia fructose-1,6-bisphosphate aldolase | Potency, µM (doses to about 59.6 µM), usual class: inhibitors | A8B2U2 | actives 0.71% (n = 290,000) | purified Giardia FBPA; further: nearly all actives have a fitted effect of over 55% in size
#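 Giardia FBPA (40 nM reagent) was preincubated 10 min at RT with compound (up to 57.5 uM final), then substrate plus GAPDH/TPI/NAD/arsenate coupling system with diaphorase/resazurin was added; resorufin fluorescence (525/598 nm) was read after 20 min.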
# AmpC no deterg = inhibitors of E. coli AmpC beta-lactamase without detergent; P00811; AmpC nitrocefin hydrolysis, absorbance 480 nm, 0.0001% Triton; Potency, µM (titrated, usually from 57.1 µM), most hits filed as inhibitors; actives 0.52% (n = 330,000); AID 485341; further: nearly all actives have a fitted effect of over 20% in size
# Target sequence (P00811 whole entry, looked up): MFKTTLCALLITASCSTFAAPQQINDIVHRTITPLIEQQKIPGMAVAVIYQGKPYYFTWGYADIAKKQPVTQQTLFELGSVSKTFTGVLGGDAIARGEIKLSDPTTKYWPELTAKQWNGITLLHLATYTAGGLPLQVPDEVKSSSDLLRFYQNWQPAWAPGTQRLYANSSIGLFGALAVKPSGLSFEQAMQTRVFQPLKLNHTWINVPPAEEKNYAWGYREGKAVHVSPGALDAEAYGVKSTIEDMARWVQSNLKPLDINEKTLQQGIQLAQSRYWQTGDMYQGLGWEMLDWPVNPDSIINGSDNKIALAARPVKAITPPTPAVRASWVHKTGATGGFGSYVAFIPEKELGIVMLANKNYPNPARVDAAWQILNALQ
#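 AmpC (5.3 nM in the dispensed reagent) in 20 mM phosphate pH 7.0 with 0.01% (detergent screen) or 0.0001% Triton X-100 was preincubated with compounds for 15 min at room temperature. Nitrocefin was then added from an 800 uM solution, and hydrolysis was followed at 480 nm.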
# Sm TGR inh = blocks Schistosoma mansoni thioredoxin glutathione reductase. actives 3% (n = 360,000). Potency, µM (highest dose often 114 µM), hits mostly inhibitors. purified TGR, DTNB reduction, TNB absorbance 405 nm. Q962Y6. AID 485364; further: nearly all actives have a fitted effect of over 60% in size
#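 TGR 20 nM + NADPH 100 uM (dispensed conc.), cpd preinc 15 min RT; start with NADPH (500 uM addition) then DTNB (15 mM addition). Kinetic TNB absorbance, 405 nm filter. Four-parameter Hill fit across titration.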
# RE007 growth inh = less growth of the S. pombe RE007 Vpr strain | S. pombe RE007 Vpr strain, BacTiter-Glo ATP luminescence, 24 h | Potency, µM (series often up to 92.2 µM), most hits filed as inhibitors | actives 0.21% (n = 360,000) | AID 651644; active means well fitted falling curve with a large enough effect; inconclusive means small, poorly fitted or top-dose-only effect; inactive means no such curve, though single readings can be large or run the other way; further: nearly all actives have a fitted effect of over 50% in size
#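 Fission yeast RE007 carrying one integrated HIV-1 vpr copy, seeded at OD 0.01 in PMG+AL medium with 23 nL pinned compound. Grown 24 h at 30 degrees; viability read by BacTiter-Glo luminescence after 5 min.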
# AmpC inh detg = AmpC beta-lactamase inhibition with detergent present | P00811 | AmpC hydrolysis of nitrocefin, absorbance 480 nm, 0.01% Triton | Potency, µM (series often up to 114 µM), usual class: inhibitors | actives 0.041% (n = 370,000); further: nearly all actives have a fitted effect of over 25% in size
#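 20 mM phosphate pH 7.0 + 0.01% (detergent screen) or 0.0001% Triton X-100; 5.3 nM AmpC reagent; cpd preinc 15 min RT; nitrocefin (800 uM stock) to start; A480 q20 s × 4 min; Activity was normalised to no-enzyme and no-compound control wells.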
# Giardia growth = inhibitors of Giardia lamblia growth; shares compounds with Giardia FBPA inh-1; Giardia lamblia trophozoite growth inhibition; Potency, µM (titrated, usually from 57.5 µM), hits mostly inhibitors; actives 5% (n = 1,500); AID 2785;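 further: trophozoites exposed to compound for 48 h at 37 °C; nearly all actives have a fitted effect of over 70% in size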
# Mammal cell tox = toxic to mammalian cells in Giardia aldolase counter-screen | shares compounds with Giardia FBPA inh-1 | mammalian cell viability counter-screen, qHTS | Potency, µM (highest dose often 57.5 µM), usual class: inhibitors | actives 4% (n = 1,500);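 further: Chinese hamster ovary cells used as mammalian cytotoxicity surrogate; viability measured as cellular ATP by luminescence; compound exposure lasted 48 h before reading; nearly all actives have a fitted effect of over 60% in size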
# Giardia FBPA inh-2 = confirmation of Giardia fructose-bisphosphate aldolase inhibitors. actives 5% (n = 1,500). Potency, µM (top dose mostly 57.5 µM), hits mostly inhibitors. shares compounds with Giardia FBPA inh-1. purified Giardia aldolase enzyme activity, qHTS. AID 2787; further: nearly all actives have a fitted effect of over 45% in size
# Rabbit aldolase = rabbit FBP aldolase inhibition by Giardia aldolase hits | actives 4% (n = 1,500) | Potency, µM (series often up to 57.5 µM), hits mostly inhibitors | shares compounds with Giardia FBPA inh-1 | Rabbit muscle FBPA enzyme inhibition, selectivity counter-screen; further: nearly all actives have a fitted effect of over 60% in size
# GAPDH coupling = GAPDH inhibition flagged for Giardia aldolase hits; shares compounds with Giardia FBPA inh-1; GAPDH coupling enzyme counterscreen, biochemical, qHTS; Potency, µM (series often up to 57.5 µM), usual class: inhibitors; actives 6% (n = 1,500); AID 2795; further: nearly all actives have a fitted effect of over 55% in size
# Hits are given with their value; - = inactive; ? = inconclusive; . = not tested or not shown; [ ] = remark or other dose. Unless noted, the call rests on the fitted dose curve; in most records, active means well fitted curve in the direction sought with a large enough effect; inconclusive means small, poorly fitted or top-dose-only effect, or another doubt; inactive means no such curve, though single readings can be large; an effect the other way counts as inactive or inconclusive.
SMILES,Giardia FBPA inh-1,AmpC no deterg,Sm TGR inh,RE007 growth inh,AmpC inh detg,Giardia growth,Mammal cell tox,Giardia FBPA inh-2,Rabbit aldolase,GAPDH coupling
S=C(NCc1ccccc1)Nc1nccs1,12.6µM,-,3.16µM,-,?,-,-,-,-,-
CCCN1CCN(CC(=O)Nc2nnc(C)s2)CC1,7.94µM,-,-,-,-,-,-,-,-,-
O=C(N/N=C/C(Br)=C\c1ccccc1)c1cccs1,-,-,-,-,-,.,.,.,.,.
O=C(CNCc1ccco1)Nc1ccc(N2CCCCCC2)cc1,17.7µM,-,-,-,-,?,-,-,-,-
Cc1oc(-c2ccccc2Cl)nc1CSCC(=O)NC1CCCC1,-,-,-,-,?,.,.,.,.,.
Cc1cccc(Nc2ncnc(N)c2[N+](=O)[O-])n1,-,-,-,-,-,.,.,.,.,.
CC(=O)Nc1ccc(C(=O)OCC(=O)N(C)C2CCCCC2)cc1,-,-,-,-,-,.,.,.,.,.
CCOc1ccc2c(c1)c(C(C)=O)c(C)n2-c1ccccc1,-,-,-,-,-,.,.,.,.,.
Cc1ccc(S(=O)(=O)N2CCCCC2)cc1NC(=O)CNCc1ccco1,7.92µM,-,-,-,-,?,-,-,-,-
O=C(CCc1ccccc1)Nc1cc2c3c(c1)CCC(=O)N3CCC2,.,-,-,-,-,.,.,.,.,.
CC(=O)Nc1ccc(SCC(=O)c2ccc(Br)s2)cc1,-,-,-,-,-,.,.,.,.,.
CCN(CC)C(=S)NC(=O)c1cc(OC)c(OC)c(OC)c1,17.7µM,-,-,-,-,-,-,-,-,-
Cc1cc(C)c(S(=O)(=O)N2CCCC(C(=O)N3CCCC3)C2)c(C)c1 (centres undefined),-,-,-,-,-,.,.,.,.,.
Cc1ccc(S(=O)(=O)Cn2nnnc2C(c2ccc(F)cc2)N2CCCCC2)cc1 (centres undefined),-,-,-,-,-,.,.,.,.,.
COc1cc(C(=O)NC(=S)Nc2ccc([N+](=O)[O-])cc2)cc(OC)c1OC,12.6µM,-,-,-,-,-,-,-,-,-
Cc1cc(C)c(NC(=S)N(CCc2ccncc2)C(C)C)c(C)c1,10µM,-,-,-,-,-,-,-,-,-
COc1cc(NC(=O)c2nn(C)c3c2CS(=O)(=O)c2ccccc2-3)cc(OC)c1,-,-,-,-,-,.,.,.,.,.
COc1ccc(Nc2cc(C)c3ccc(O)cc3n2)cc1,-,-,-,-,-,-,-,?,?,?
CCC(C)c1ccccc1NC(=O)C(C)N(C)Cc1cccc(OC)c1 (centres undefined),19.9µM,-,-,-,-,?,-,-,-,-
CCOc1cccc(=O)c2c(C)n(Cc3ccccc3)c(C)c12,-,-,.,-,-,.,.,.,.,.
CC(C)(C)NC(=S)/N=C(\N)N[N+](=O)[O-],16µM,-,-,-,-,-,-,-,-,-
S=C1NCCOCCNC(=S)NCCOCCOCCOCCN1,4.46µM,-,-,-,-,-,-,-,-,-
O=C(NC1CCCCCC1)c1ccc[nH]c1=S,16µM,-,-,?,-,?,-,-,-,-
O=C(Nc1nc(-c2ccccn2)cs1)c1ccc([N+](=O)[O-])o1,.,-,10µM,-,-,.,.,-,-,-
CN1CCN(C(=S)c2ccc(N(C)C)cc2)CC1,16µM,-,-,-,?,?,-,-,?,?
Cc1cnc(NC(=O)CN2CCCCC2)s1,4.47µM,-,-,-,-,?,-,-,-,-
Cc1nn(C)c(C(=O)NC(=S)Nc2ccc([N+](=O)[O-])cc2)c1Cl,12.6µM,-,-,-,-,-[10.4 µM],-,-,-,-
O=C(CSC(=S)N1CCCC1)c1cc(Br)cc(Br)c1O,14µM,?,-,-,-,?,25µM,-,-,?
